Assay outcomes as filed in PubChem BioAssay.
CYP2C19 act: increases human CYP2C19 enzyme activity | recombinant CYP2C19, luciferin-H EGE luminescence; active compounds read high; 0 = fully inhibited enzyme, 1 = untreated enzyme | activation factor at 5 µM | 96,000 tested, under 10 active;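 active = activation factor of at least 2 at 5 µM in the primary screen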;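 note: 0 = wells with 2.5 mM tranylcypromine and 1 = vehicle-only wells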
Target sequence (P33261 whole entry, looked up): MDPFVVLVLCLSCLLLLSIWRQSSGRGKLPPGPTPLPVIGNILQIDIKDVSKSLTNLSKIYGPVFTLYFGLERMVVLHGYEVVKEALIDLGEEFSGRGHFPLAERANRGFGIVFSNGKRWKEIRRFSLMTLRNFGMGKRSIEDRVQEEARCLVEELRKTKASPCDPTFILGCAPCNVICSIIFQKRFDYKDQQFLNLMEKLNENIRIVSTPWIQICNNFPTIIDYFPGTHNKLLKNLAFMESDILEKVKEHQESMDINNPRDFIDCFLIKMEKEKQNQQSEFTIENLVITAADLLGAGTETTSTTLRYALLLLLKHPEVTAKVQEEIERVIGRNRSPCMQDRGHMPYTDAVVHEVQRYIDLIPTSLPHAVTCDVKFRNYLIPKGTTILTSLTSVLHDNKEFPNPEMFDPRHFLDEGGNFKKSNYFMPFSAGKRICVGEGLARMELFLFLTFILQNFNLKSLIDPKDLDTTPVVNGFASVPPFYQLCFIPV
CYP2C9 inhib: human CYP2C9 inhibition; CYP2C9 Supersomes, luciferin-H conversion, luminescence; inhibition, % at 5 µM; actives 20% (n = 96,000); AID 777;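 active = blocking of liver enzyme CYP2C9 beyond about 50% at 5 µM, limit read from the data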
CYP2C9 act: increases human cytochrome P450 2C9 activity. P11712. recombinant CYP2C9, luciferin-H conversion, luminescence; active compounds read high; factor 1 = untreated enzyme, 0 = blocked. activation factor at 5 µM. actives 1.4% (n = 96,000);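 active = activation factor of 2 or more for CYP2C9 at a 5 µM dose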;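 note: 0 = sulfaphenazole-blocked wells and 1 = vehicle-only wells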
sEH act: increases human soluble epoxide hydrolase activity. P34913. actives 0.04% (n = 91,000). purified human sEH enzymatic activity, activator screen. AID 717. activation, % at 2 µM; in the data active = activation above about 37%
CYP2C19 inh: blocks human cytochrome P450 2C19 | AID 778 | P33261 | CYP2C19 Supersomes, luciferin-H EGE luminescence, 30 min | actives 21% (n = 96,000) | inhibition, % at 5 µM;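 active = CYP2C19 inhibition above a set limit at 5 µM in the primary screen, cut at about 50% in these data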;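 note: plate controls were negative control wells for no effect and 2.5 mM tranylcypromine positive control for full effect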
sEH inh: blocks human soluble epoxide hydrolase activity; P34913; recombinant human sEH enzymatic activity assay; inhibition, % at 2 µM; actives 0.34% (n = 91,000); in the data active = inhibition above about 80%
* hit, by the source's call. Sampled rows, rich in hits. Any-hit rate of the full collection: about 27%.

How did COc1ccc(OC)c(S(=O)(=O)n2cnc3cc(C)c(C)cc32)c1 do in these assays?
CYP2C19 act: 0; CYP2C9 inhib: 87*; CYP2C9 act: 0.1; sEH act: 1; CYP2C19 inh: 98*; sEH inh: -1

Results for Cc1ccc(N2CC(C(=O)NCCC(C)C)CC2=O)cc1 (stereo unspecified) ?
sEH act: -2; sEH inh: 3

Results for Cc1cccc(C)c1N1CCN(S(=O)(=O)c2ccc(F)cc2)CC1 ?
CYP2C19 act: 0; CYP2C9 inhib: 93*; CYP2C9 act: 0.1; sEH act: -12; CYP2C19 inh: 97*; sEH inh: 13

How did O=C(Nc1ccncc1)c1cccc(F)c1 do in these assays?
CYP2C19 act: 0.4; CYP2C9 inhib: 23; CYP2C9 act: 0.8; sEH act: 14; CYP2C19 inh: 56*; sEH inh: -12

How did COc1ccccc1NS(=O)(=O)c1ccc(OC)c(OC)c1 do in these assays?
CYP2C19 act: 0; CYP2C9 inhib: -159; CYP2C9 act: 2.6*; sEH act: -1; CYP2C19 inh: 99*; sEH inh: 3

How did CC(C)NC(=O)C1(O)c2ccccc2NC(=O)N1c1ccc(Cl)c(Cl)c1 (stereo unspecified) do in these assays?
CYP2C19 act: 0.7; CYP2C9 inhib: 46; CYP2C9 act: 0.5; CYP2C19 inh: 26

What do the screens show for `Cc1ccc(C2OCC3(CO)COC(c4ccc(C)cc4)N23)cc1` (stereo unspecified)?
CYP2C19 act: 0.3; CYP2C9 inhib: 41; CYP2C9 act: 0.6; sEH act: 1; CYP2C19 inh: 72*; sEH inh: -1

Results for CN(C)S(=O)(=O)c1ccc2c(c1)C(CC(=O)O)OC2=O (stereo unspecified) ?
CYP2C19 act: 1.1; CYP2C9 inhib: -1; CYP2C9 act: 1; sEH act: -2; CYP2C19 inh: -5; sEH inh: 2

Results for O=c1[nH]c(SCc2ccccc2Cl)nc2c1CCC2 ?
CYP2C19 act: 1.1; CYP2C9 inhib: 13; CYP2C9 act: 0.9; sEH act: -14; CYP2C19 inh: -8; sEH inh: 12

How did Cc1ccc(NC(=O)CCC(=O)NCCO)cc1 do in these assays?
CYP2C19 act: 0.9; CYP2C9 inhib: -9; CYP2C9 act: 1.1; sEH act: 9; CYP2C19 inh: 12; sEH inh: -13

How did Cc1c(Cc2ccccc2)c(=O)oc2cc(OC(=O)c3ccccc3)ccc12 do in these assays?
CYP2C19 act: 0.4; CYP2C9 inhib: 40; CYP2C9 act: 0.6; sEH act: -2; CYP2C19 inh: 60*; sEH inh: 2

How did O=Nc1c(O)n(Cc2ccc(Cl)cc2)c2ccccc12 do in these assays?
CYP2C19 act: 0.2; CYP2C9 inhib: 90*; CYP2C9 act: 0.1; sEH act: -10; CYP2C19 inh: 84*; sEH inh: 11

How did COc1ccc(CCNC(=O)Cc2ccc(OCc3ccccc3)c(OC)c2[N+](=O)[O-])cc1OCc1ccccc1 do in these assays?
CYP2C19 act: 0.3; CYP2C9 inhib: 90*; CYP2C9 act: 0.1; sEH act: 16; CYP2C19 inh: 74*; sEH inh: -14

Results for O=C(O)c1ccc(COc2ccc3c4c(c(=O)oc3c2)CCC4)o1 ?
CYP2C19 act: 0.9; CYP2C9 inhib: 4; CYP2C9 act: 1; sEH act: 7; CYP2C19 inh: 10; sEH inh: -8

Results for Cc1ccc(/C=N/n2cnnc2)s1 ?
CYP2C19 act: 0.8; CYP2C9 inhib: 14; CYP2C9 act: 0.9; sEH act: 16; CYP2C19 inh: 16; sEH inh: -13

What do the screens show for `c1ccc(N(c2ccccc2)c2nc(N3CCCC3)nc(-n3ccnc3)n2)cc1`?
CYP2C19 act: 1; CYP2C9 inhib: 6; CYP2C9 act: 0.9; sEH act: -6; CYP2C19 inh: -1; sEH inh: 8

What do the screens show for `FC(F)(F)c1nc(Oc2ccccc2)c2ccccc2n1`?
CYP2C19 act: 0.6; CYP2C9 inhib: 33; CYP2C9 act: 0.7; sEH act: 2; CYP2C19 inh: 38; sEH inh: 0

What do the screens show for `OC(CN(c1ccccc1)c1ccccc1)Cn1cnc2ccccc21` (stereo unspecified)?
CYP2C19 act: 0; CYP2C9 inhib: 98*; CYP2C9 act: 0; sEH act: 0; CYP2C19 inh: 96*; sEH inh: -1

What do the screens show for `COc1ccc(N2CC(C(=O)Nc3ccc4c(c3)OCO4)CC2=O)cc1` (stereo unspecified)?
CYP2C19 act: 1.1; CYP2C9 inhib: 13; CYP2C9 act: 0.9; sEH act: 0; CYP2C19 inh: -12; sEH inh: 0
